Test [1] in a line: qHTS assay to identify aromatase inhibitors - cell viability counter screen (AID 743084).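 Note: cells stimulated with testosterone during compound exposure; nearly all actives have a fitted effect of over 55% in size.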 In general terms: Quantitative high-throughput screening tests each substance at several concentrations.
Test [2] addresses Aryl hydrocarbon receptor (Homo sapiens) (UniProt P35869). Nature of the test: qHTS assay to identify small molecule that activate the aryl hydrocarbon receptor (AhR) signaling pathway (AID 743085).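 Note: HG2L7.5c1 human HepG2 liver cells with stably integrated DRE-driven firefly reporter; series mostly up to about 70 µM; nearly all actives have a fitted effect of over 15% in size.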 In short, it runs like this: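 HepG2 cells (HG2L7.5c1) stably carrying a firefly luciferase reporter driven by 20 dioxin responsive elements were exposed to compound for 24 h at 37C after a 5 h settling period; luminescence rise (ONE-Glo) indicated activation.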

Test [3] can be described thus: qHTS assay to identify small molecule that activate the aryl hydrocarbon receptor (AhR) signaling pathway - cell viability counter screen (AID 743086). Note: nearly all actives have a fitted effect of over 45% in size. Note: potency is the fitted concentration of half-maximal effect. The essentials: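 HepG2-AhR-luc (HG2L7.5c1) cells, 4000/well, were preincubated 5 h at 37C, exposed to compound in qHTS format for 24 hr at 37C, then given CellTiter-Fluor for 30 min; viability was read as fluorescence in the reporter wells.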

Test [4] deals with Peroxisome proliferator-activated receptor gamma (Homo sapiens) (UniProt P37231). Nature of the test: qHTS assay to identify small molecule agonists of the peroxisome proliferator-activated receptor gamma (PPARg) signaling pathway (AID 743094; active = well fitted activation curve with a large enough effect in the signal ratio in the repeat runs, not every such curve was filed as active; the % refers to the signal ratio). In short, it runs like this:
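Cell-based bla reporter, HEK293H background, PPARg-driven UAS. Pre-incubation 5 h, 37C, 5% CO2. Compound 17 h, 37C. Substrate 1 h RT; fluorescence.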

Test [5] has the same target. Nature of the test: qHTS assay to identify small molecule antagonists of the peroxisome proliferator-activated receptor gamma (PPARg) signaling pathway (AID 743191; calls by dose curve; note: series mostly up to about 63 µM; nearly all actives have a fitted effect of over 30% in size). In short, it runs like this:
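GeneBLAzer PPARg UAS-bla HEK293H cells carrying a UAS-driven beta-lactamase reporter were plated at 3000 cells/well, preincubated 5 h at 37C, then given compound for 17 h at 37C; LiveBLAzer B/G FRET substrate was read after 1 h at room temperature.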

The nature of test [6]: qHTS assay to identify small molecule antagonists of the peroxisome proliferator-activated receptor gamma (PPARg) signaling pathway - cell viability counter screen (AID 743194). Note: nearly all actives have a fitted effect of over 55% in size. In short, it runs like this: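 PPARg-UAS-bla HEK293H cells were plated, rested 5 h at 37 C, then treated with compounds plus rosiglitazone (50 nM final) for 17 h at 37 C; viability was then read by CellTiter-Glo luminescence after 30 min at room temperature.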

A short description of test [7]: qHTS assay for small molecule agonists of the antioxidant response element (ARE) signaling pathway (AID 743202; active = well fitted activation curve with a large enough effect in the signal ratio in the repeat runs, not every such curve was filed as active; the % refers to the signal ratio). The essentials: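 Following a 16 h, 37 C exposure of reporter HepG2 cells (ARE-driven beta-lactamase, 2,000 cells/well) to compounds, FRET substrate was applied for 2 h at room temperature and fluorescence intensity recorded.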
The nature of test [8]: qHTS assay for small molecule agonists of the antioxidant response element (ARE) signaling pathway - cell viability counter screen (AID 743203; calls by dose curve; note: nearly all actives have a fitted effect of over 55% in size). The essentials:
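Measured in the same wells as the beta-lactamase ARE reporter, this read-out is CellTiter-Glo luminescence from HepG2 ARE-bla cells given compounds for 16 hrs.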

A short description of test [9]: qHTS assay for small molecule activators of the heat shock response signaling pathway - cell viability counter screen (AID 743209). Note: nearly all actives have a fitted effect of over 50% in size. The essentials: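 Same-well multiplex: after 2.5 h room-temperature incubation with LiveBLAzer B/G substrate and fluorescence reading, CellTiter-Glo reagent was added to HSE-bla HeLa cells that had received compound for 5 h at 37 C; luminescence read after 30 min.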

A short description of test [10]: qHTS assay for small molecule activators of the heat shock response signaling pathway (AID 743210; active = well fitted activation curve with a large enough effect in the signal ratio in the repeat runs, with a control signal flat, not every such curve was filed as active; the % refers to the signal ratio; note: series mostly up to about 63 µM). In short, it runs like this: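 Heat shock element–beta-lactamase HeLa reporter cells; qHTS with compounds for 5 h at 37 C; detection by FRET substrate fluorescence after 2.5 h at RT.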
The nature of test [11]: qHTS assay to identify small molecule agonists of the peroxisome proliferator-activated receptor delta (PPARd) signaling pathway - cell viability counter screen (AID 743211). Note: nearly all actives have a fitted effect of over 55% in size. The essentials: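 PPARd-bla HEK293H cells (UAS-beta-lactamase reporter) were treated with compounds for 17 h at 37 C. Viability was then read in the same wells by CellTiter-Glo luminescence after 30 min at room temperature.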

Test [12] in a line: qHTS assay to identify small molecule antagonists of the peroxisome proliferator-activated receptor delta (PPARd) signaling pathway - cell viability counter screen (AID 743213). Note: nearly all actives have a fitted effect of over 50% in size. The essentials: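 CellTiter-Glo was added to PPARd-bla HEK293H wells following 17 h compound treatment in the presence of 300 nM L165041. Luminescence was recorded after 30 min at room temperature.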

A short description of test [13]: qHTS assay to identify small molecule antagonists of the farnesoid-X-receptor (FXR) signaling pathway - cell viability counter screen (AID 743221; active = well fitted cell-killing curve with a large enough effect in the repeat runs, not every such curve was filed as active; note: nearly all actives have a fitted effect of over 50% in size). The essentials:
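FXR-UAS-bla HEK 293T cells were treated with test compounds plus chenodeoxycholic acid (50 uM final) for 16 h at 37 C. Cell viability in the same wells was then read as CellTiter-Glo luminescence after 30 min at room temperature.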

Test [14] concerns the target Vitamin D3 receptor (Homo sapiens) (UniProt P11473). Put plainly: qHTS assay to identify small molecule agonists of the vitamin D receptor (VDR) signaling pathway (AID 743222; calls by dose curve). In short, it runs like this:
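Following 4 h attachment at 37C, VDR-bla cells (2,000 per well) received DMSO-dissolved compounds or controls. After 16 h incubation, LiveBLAzer B/G FRET substrate was added and fluorescence read 2 h later at room temperature.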

The target in test [15] is Peroxisome proliferator-activated receptor delta (Homo sapiens) (UniProt Q03181). Put plainly: qHTS assay to identify small molecule agonists of the peroxisome proliferator-activated receptor delta (PPARd) signaling pathway (AID 743212; calls by dose curve). The essentials: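 Beta-lactamase reporter read by fluorescence (LiveBLAzer B/G FRET, 2 h, room temperature). Test agents, in DMSO, incubated at 37 C with PPARd-bla HEK293H cells.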
Chain of Peroxisome proliferator-activated receptor delta (Homo sapiens) (Q03181 whole entry, looked up): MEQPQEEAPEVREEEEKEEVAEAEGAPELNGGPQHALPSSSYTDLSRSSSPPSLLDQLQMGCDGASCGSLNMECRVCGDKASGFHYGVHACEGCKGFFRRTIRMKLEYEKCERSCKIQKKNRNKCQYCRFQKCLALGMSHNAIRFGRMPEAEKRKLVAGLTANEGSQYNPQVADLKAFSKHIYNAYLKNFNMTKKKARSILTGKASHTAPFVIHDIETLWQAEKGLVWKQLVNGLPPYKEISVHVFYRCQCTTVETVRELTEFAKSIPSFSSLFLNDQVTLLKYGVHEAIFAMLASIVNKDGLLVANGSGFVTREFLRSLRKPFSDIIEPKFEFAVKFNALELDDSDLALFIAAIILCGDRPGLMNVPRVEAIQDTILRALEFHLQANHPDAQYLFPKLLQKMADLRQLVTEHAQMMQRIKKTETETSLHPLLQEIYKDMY

For test [16] the target is unchanged. Nature of the test: qHTS assay to identify small molecule antagonists of the peroxisome proliferator-activated receptor delta (PPARd) signaling pathway (AID 743215; active = well fitted inhibition curve with a large enough effect in the signal ratio in the repeat runs, not every such curve was filed as active; the % refers to the signal ratio;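 note: cells stimulated with agonist L165041 at 300 nM final during compound exposure; series mostly up to about 62 µM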). The essentials:
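Fluorescence from cleaved LiveBLAzer B/G FRET substrate (2 h, room temperature) reports PPARd-driven beta-lactamase in HEK293H UAS-bla cells. Cells had been treated 17 h at 37 C with compound plus 300 nM final L165041.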

Test [17] in a line: qHTS assay to identify small molecule agonists of the farnesoid-X-receptor (FXR) signaling pathway - cell viability counter screen (AID 743218). Note: nearly all actives have a fitted effect of over 45% in size. In short, it runs like this: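 Readout: CellTiter-Glo luminescence, 30 min RT, multiplexed after the FXR-bla FRET reading. HEK 293T FXR-UAS-bla cells received compound 5 h post-plating and were incubated 16 h at 37 C.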
Test [18] has as its target Vitamin D3 receptor (Homo sapiens) (UniProt P11473). Nature of the test: qHTS assay to identify small molecule antagonists of the vitamin D receptor (VDR) signaling pathway (AID 743223; active = well fitted inhibition curve with a large enough effect in the signal ratio in the repeat runs, not every such curve was filed as active; the % refers to the signal ratio). The essentials:
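VDR-bla cells were plated, incubated 4 h at 37C, then given compound and 1alpha,25-dihydroxyvitamin D3 (3 nM final). After 16 h at 37C, LiveBLAzer B/G FRET substrate was added for 2 h at room temperature and fluorescence read.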

Test [19] addresses Bile acid receptor (Homo sapiens) (UniProt Q96RI1). Nature of the test: qHTS assay to identify small molecule antagonists of the farnesoid-X-receptor (FXR) signaling pathway (AID 743217; active = well fitted inhibition curve with a large enough effect in the signal ratio in the repeat runs, not every such curve was filed as active; the % refers to the signal ratio). In short, it runs like this: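 FRET fluorescence after 2 h room-temperature LiveBLAzer loading gives the readout. Prior step: FXR-bla HEK 293T cells, seeded and incubated 5 h, received test compounds plus 50 uM final CDCA for 16 h at 37 °C.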

Test [20] shares this target. Put plainly: qHTS assay to identify small molecule agonists of the farnesoid-X-receptor (FXR) signaling pathway (AID 743220; active = well fitted activation curve with a large enough effect in the signal ratio in the repeat runs, not every such curve was filed as active; the % refers to the signal ratio). The essentials:
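FXR-UAS-bla HEK 293T cells carrying a UAS-driven beta-lactamase reporter were plated for 5 h at 37C/5% CO2, then exposed to DMSO-dissolved Tox21 10K compounds for 16 h at 37C. A LiveBLAzer B/G FRET substrate was loaded for 2 h at room temperature before fluorescence reading.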

The results in this text go back to PubChem BioAssay (Tox21).

Records with an inconclusive call do not appear. The source made the active and inactive calls. Unless noted, calls come from the whole dose curve; as a rule, active = well fitted curve in the direction sought with a large enough effect in the repeat runs; inconclusive = weak or mixed curves; inactive = no such curve, though single readings can be large; an effect the other way counts as inactive or inconclusive.

Chain of Peroxisome proliferator-activated receptor gamma (Homo sapiens) (P37231 whole entry, looked up): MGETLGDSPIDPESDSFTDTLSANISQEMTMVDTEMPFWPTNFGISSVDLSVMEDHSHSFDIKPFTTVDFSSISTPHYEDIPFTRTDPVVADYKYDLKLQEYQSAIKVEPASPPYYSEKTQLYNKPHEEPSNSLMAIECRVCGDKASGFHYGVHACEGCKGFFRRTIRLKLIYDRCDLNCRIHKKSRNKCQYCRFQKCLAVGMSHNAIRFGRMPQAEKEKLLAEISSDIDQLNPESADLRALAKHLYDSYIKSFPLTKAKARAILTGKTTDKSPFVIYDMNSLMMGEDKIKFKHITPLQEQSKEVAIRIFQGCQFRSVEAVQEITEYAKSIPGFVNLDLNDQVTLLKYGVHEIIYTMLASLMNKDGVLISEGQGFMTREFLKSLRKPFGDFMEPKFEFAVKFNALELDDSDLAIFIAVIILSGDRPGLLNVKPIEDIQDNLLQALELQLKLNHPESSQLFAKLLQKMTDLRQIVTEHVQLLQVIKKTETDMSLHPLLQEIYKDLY
Chain of Bile acid receptor (Homo sapiens) (Q96RI1 whole entry, looked up): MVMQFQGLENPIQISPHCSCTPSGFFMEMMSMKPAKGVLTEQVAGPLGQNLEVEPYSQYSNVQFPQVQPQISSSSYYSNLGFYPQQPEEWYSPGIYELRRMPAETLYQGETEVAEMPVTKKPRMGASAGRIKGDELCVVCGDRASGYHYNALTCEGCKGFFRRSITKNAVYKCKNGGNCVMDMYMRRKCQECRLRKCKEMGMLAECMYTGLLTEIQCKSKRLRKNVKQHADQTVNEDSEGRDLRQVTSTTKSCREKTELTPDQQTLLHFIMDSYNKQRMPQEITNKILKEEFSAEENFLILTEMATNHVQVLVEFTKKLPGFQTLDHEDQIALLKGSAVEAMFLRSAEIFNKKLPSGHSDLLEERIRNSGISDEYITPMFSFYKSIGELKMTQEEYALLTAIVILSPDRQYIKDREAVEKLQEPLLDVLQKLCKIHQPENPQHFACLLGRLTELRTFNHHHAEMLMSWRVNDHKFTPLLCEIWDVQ
Chain of Aryl hydrocarbon receptor (Homo sapiens) (P35869 whole entry, looked up): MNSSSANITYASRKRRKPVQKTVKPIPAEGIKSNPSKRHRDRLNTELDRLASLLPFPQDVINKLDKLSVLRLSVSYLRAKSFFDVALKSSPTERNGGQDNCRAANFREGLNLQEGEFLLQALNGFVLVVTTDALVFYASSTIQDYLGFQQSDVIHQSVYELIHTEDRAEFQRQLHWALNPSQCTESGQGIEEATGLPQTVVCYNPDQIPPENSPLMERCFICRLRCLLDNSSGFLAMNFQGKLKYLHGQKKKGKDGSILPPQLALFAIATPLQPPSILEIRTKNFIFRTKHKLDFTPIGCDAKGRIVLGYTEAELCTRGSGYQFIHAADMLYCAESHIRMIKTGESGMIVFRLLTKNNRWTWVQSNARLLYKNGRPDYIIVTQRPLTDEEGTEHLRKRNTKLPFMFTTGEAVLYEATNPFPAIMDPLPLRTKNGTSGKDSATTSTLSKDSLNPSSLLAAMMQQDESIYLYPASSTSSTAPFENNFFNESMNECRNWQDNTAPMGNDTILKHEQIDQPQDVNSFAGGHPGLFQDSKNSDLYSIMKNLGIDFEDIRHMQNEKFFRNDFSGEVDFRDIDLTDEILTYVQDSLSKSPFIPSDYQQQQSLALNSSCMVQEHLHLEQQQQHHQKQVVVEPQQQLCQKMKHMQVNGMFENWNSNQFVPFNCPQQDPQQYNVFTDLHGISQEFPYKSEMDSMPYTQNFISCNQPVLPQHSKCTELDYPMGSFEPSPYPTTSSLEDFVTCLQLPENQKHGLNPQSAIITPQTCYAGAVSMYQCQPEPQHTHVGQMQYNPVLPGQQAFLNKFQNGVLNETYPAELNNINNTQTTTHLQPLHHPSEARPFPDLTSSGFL
Chain of Vitamin D3 receptor (Homo sapiens) (P11473 whole entry, looked up): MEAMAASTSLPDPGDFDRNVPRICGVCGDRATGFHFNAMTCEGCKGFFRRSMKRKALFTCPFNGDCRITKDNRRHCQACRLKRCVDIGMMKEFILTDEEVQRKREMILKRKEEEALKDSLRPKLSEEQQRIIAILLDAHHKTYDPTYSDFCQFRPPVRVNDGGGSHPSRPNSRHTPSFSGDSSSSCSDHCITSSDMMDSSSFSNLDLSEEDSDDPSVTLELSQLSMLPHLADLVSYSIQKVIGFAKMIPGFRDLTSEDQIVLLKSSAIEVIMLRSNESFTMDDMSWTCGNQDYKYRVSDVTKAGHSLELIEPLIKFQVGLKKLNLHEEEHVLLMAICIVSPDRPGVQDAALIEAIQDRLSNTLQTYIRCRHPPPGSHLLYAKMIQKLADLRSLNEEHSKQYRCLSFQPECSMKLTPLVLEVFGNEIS

Turning to `CCCCCC#CC(=O)OC`, the Potency result in test [1], in [2], in [3], in test [4], in test [5] and in test [6] was “inactive” in each case. In addition, the Potency result in test [7], in test [8], in test [9], in test [10], in test [11] and in test [12] was “inactive” throughout. Further, the Potency entry in [13] and in [14] was “inactive” in each case.

`CO[C@]1(NC(=O)CSC(F)F)C(=O)N2C(C(=O)O)=C(CSc3nnnn3CCO)CO[C@H]21`: the Potency entry in [1], in test [2], in [3], in [4], in [5] and in test [6] was “inactive” in each case. The Potency result in test [7], in [8], in test [9], in test [10], in test [11] and in test [15] was “inactive” in each case. The Potency entry in [12], in [16], in [17], in [13], in test [14] and in test [18] was “inactive” throughout.

Take `CCC(C)(C)OC`: the Potency entry in [1], in [2], in test [3], in [4], in [5] and in test [6] was “inactive” each time. For the same compound, the Potency result in test [7], in test [8], in test [9], in test [10], in test [11] and in test [15] was “inactive” each time. In addition, the Potency result in test [12], in test [16], in [19], in test [17] and in test [20] was “inactive” throughout.

Regarding `CC(C)Nc1cccnc1N1CCN(C(=O)c2cc3cc(NS(C)(=O)=O)ccc3[nH]2)CC1`, the Potency result in test [1], in test [2], in test [3], in test [4], in [5] and in [6] was “inactive” each time. Also, the Potency entry in test [8], in test [10], in test [11], in test [12], in test [19] and in test [17] was “inactive” throughout. The Potency entry in [13], in test [14] and in test [18] was “inactive” throughout.

For the compound `OCCOCC#CCOCCO`, the Potency entry in [1], in [2], in test [3], in test [4], in test [5] and in test [6] was “inactive” in each case. The Potency entry in test [7], in test [8], in test [9], in [10], in test [11] and in test [15] was “inactive” each time. In addition, the Potency result in test [12], in test [17] and in [14] was “inactive” throughout.

Regarding `CCOC(=O)[C@H](CCc1ccccc1)N[C@@H](C)C(=O)N(CC(=O)O)C1Cc2ccccc2C1`, the Potency entry in [1], in test [2], in [3], in test [4], in [5] and in [6] was “inactive” throughout. Besides, the Potency result in test [7], in [8], in test [9], in test [10], in test [16] and in test [14] was “inactive” each time. For the same compound, the Potency result in test [18] is “inactive”.

For the compound `OC(CCN1CCCC1)(c1ccccc1)C1CCCCC1` (configuration not stated), the Potency result in test [1], in test [2], in [3], in test [4], in test [5] and in test [6] was “inactive” throughout. The Potency result in [7], in [8], in test [9], in test [10], in [11] and in test [12] was “inactive” each time. The Potency entry in test [17], in [13], in test [14] and in test [18] was “inactive” throughout.

As to `CC1=Nc2ccc3ccccc3c2C1(C)C`, the Potency result in test [1], in test [2], in test [4], in test [5], in test [6] and in [8] was “inactive” throughout. In addition, in test [11], the Potency result is “inactive”. Besides, the Potency in test [3] is 54.5 µM (active).

As for `CCN(CC)CCNC(=O)COc1ccc(OC)cc1`, the Potency entry in test [1], in test [2], in test [3], in test [4], in [5] and in test [6] was “inactive” throughout. Moreover, the Potency result in test [7], in [8], in test [11], in test [15], in test [12] and in [19] was “inactive” each time. Further, the Potency result in test [20], in test [13], in [14] and in [18] was “inactive” in each case.
